# Source: PubChem BioAssay (NCI)
# Where “and” joins values, the source holds several entries; their conditions need not be identical. Identical values can stand only once. This is part of a sample that, as a whole, favours compounds with a hit. Of some 79,000 tested, about 15% had one in any assay. Where a structure was tested more than once in an assay, its records may differ in their call. Calls of active or inactive are those of the source. Rule as the data show it: active = growth inhibition above about 70%; inactive = the rest.
# Columns and labels:
# [1] = NCI Yeast Anticancer Drug Screen. Data for the rad52 strain (AID 147);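 also: 0% = growth of vehicle-treated control cultures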; details: S. cerevisiae rad52 mutant growth inhibition, stronger effect = higher value
# Outline: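 Yeast strain carrying a DNA damage repair alteration was exposed to test compounds. Growth inhibition was measured relative to vehicle-treated controls.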
# [2] = NCI Yeast Anticancer Drug Screen. Data for the rad50EPP+ strain (AID 151);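 also: 0% = growth of vehicle-treated control cultures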; details: S. cerevisiae rad50 mutant strain, stronger effect = higher value
# Outline: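 Yeast strain carrying rad50 alteration (rad50EPP+) exposed to compounds; growth inhibition measured relative to vehicle-treated controls.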
# [3] = NCI Yeast Anticancer Drug Screen. Data for the mgt1 strain (AID 153); details: S. cerevisiae mgt1 mutant growth inhibition, stronger effect = higher value
# Outline: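 Yeast mgt1 strain (DNA repair/cell-cycle alteration panel) exposed to compounds; growth inhibition measured relative to vehicle-treated controls.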
# [4] = NCI Yeast Anticancer Drug Screen. Data for the rad50 strain (AID 155);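 also: 0% = growth of vehicle-only cultures of the same strain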; details: S. cerevisiae rad50 strain growth inhibition, stronger effect = higher value
# Outline: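 Inhibition values express reduced yeast growth in compound-treated cultures relative to vehicle-treated controls.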
# [5] = NCI Yeast Anticancer Drug Screen. Data for the mec2-1 strain (AID 157); details: S. cerevisiae mec2-1 strain, stronger effect = higher value
# Outline: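 mec2-1 yeast strain, carrying an alteration in DNA damage repair or cell cycle control, was exposed to compounds; growth inhibition was measured relative to vehicle-treated controls.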
# [6] = NCI Yeast Anticancer Drug Screen. Data for the rad14 strain (AID 159);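 also: 0% = growth of vehicle-treated control cultures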; details: S. cerevisiae rad14 strain growth inhibition, stronger effect = higher value
# Outline: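 A mutant yeast strain defective in DNA damage repair is treated with compound; inhibition of its growth is scored against untreated, vehicle-exposed cultures.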
# [7] = NCI Yeast Anticancer Drug Screen. Data for the sgs1 mgt1 strain (AID 161);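 also: 0% = growth of cultures given vehicle only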; details: S. cerevisiae sgs1 mgt1 strain, stronger effect = higher value
# Outline: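 Percent growth inhibition was derived by comparing compound-exposed mutant yeast with vehicle-exposed cultures. The strain carries alterations in DNA damage repair.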
# [8] = NCI Yeast Anticancer Drug Screen. Data for the CLN2oe strain (AID 163);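 also: 0% = growth of vehicle-only control cultures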; details: S. cerevisiae CLN2oe strain, stronger effect = higher value
# Outline: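 Yeast cells carrying a defined cell-cycle control alteration were exposed to test compounds. Growth inhibition was scored against vehicle-treated control cultures.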
# [9] = NCI Yeast Anticancer Drug Screen. Data for the cln2 rad14 strain (AID 165);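 also: 0% = growth equal to vehicle treated cultures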; details: S. cerevisiae cln2 rad14 strain, stronger effect = higher value
# Outline: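 Yeast carrying cln2 and rad14 alterations (cell cycle control and DNA damage repair) were exposed to compounds. Growth inhibition was measured against vehicle-treated controls.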
# [10] = NCI Yeast Anticancer Drug Screen. Data for the bub3 strain (AID 167); details: S. cerevisiae bub3 mutant strain, stronger effect = higher value
# Outline: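 Steps: expose the mutant yeast strain to compound; grow alongside vehicle-treated cultures; measure growth; express inhibition against the vehicle cultures.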
# [11] = NCI Yeast Anticancer Drug Screen. Data for the wt2 strain (AID 169);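 also: 0% = growth of vehicle-treated yeast cultures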; details: S. cerevisiae wt2 strain growth inhibition, stronger effect = higher value
# Outline: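 Yeast cells were exposed to test compounds, and growth inhibition was measured relative to vehicle-treated controls.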
# [12] = NCI Yeast Anticancer Drug Screen. Data for the mlh1 strain (AID 171);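 also: 0% = growth of vehicle-treated control cultures of the same strain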; details: S. cerevisiae mlh1 strain growth inhibition, stronger effect = higher value
# Outline: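 Yeast carrying a defined genetic alteration in DNA damage repair or cell cycle control were exposed to test compounds. Growth inhibition was measured relative to vehicle-treated controls.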
# [13] = NCI Yeast Anticancer Drug Screen. Data for the sgs1 strain (AID 173);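 also: 0% = growth of vehicle-only control cultures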; details: S. cerevisiae sgs1 mutant, stronger effect = higher value
# Outline: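 Yeast mutant strains carrying defined defects in DNA damage repair or cell cycle control were exposed to test compounds. Growth inhibition was scored against vehicle-treated controls.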
# [14] = NCI Yeast Anticancer Drug Screen. Data for the mlh1 rad18 strain (AID 175); details: S. cerevisiae mlh1 rad18 strain growth inhibition, stronger effect = higher value
# Outline: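 Growth inhibition of the yeast strain was measured after compound exposure and expressed relative to vehicle-treated controls. The strain carries defined defects in DNA damage repair.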
# [15] = NCI Yeast Anticancer Drug Screen. Data for the rad18 strain (AID 177); details: S. cerevisiae rad18 mutant growth inhibition, stronger effect = higher value
# Outline: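 Yeast carrying a defined DNA damage repair alteration were exposed to compounds. Growth inhibition was expressed relative to vehicle-treated controls.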
# [16] = at 5.0 µM (retest, dose inferred, filed as 0.5)
# [17] = at 50.0 µM (retest, dose inferred, filed as 5.0)
compound,measurement,setting,value
O=C(O)C1C2C=CC(C2)C1c1ccccc1 (stereo not drawn),growth inhibition,[1]; at 1.2 µM,-1% (inactive)
same,growth inhibition,[1]; at 3.7 µM,0% (inactive)
same,growth inhibition,[1]; at 11.0 µM,-2% (inactive)
same,growth inhibition,[1]; at 33.0 µM,-3% (inactive)
same,growth inhibition,[1]; at 100.0 µM,5% (inactive)
same,growth inhibition,[2]; at 1.2 µM,-6% (inactive)
same,growth inhibition,[2]; at 3.7 µM,-8% (inactive)
same,growth inhibition,[2]; at 11.0 µM,-6% (inactive)
same,growth inhibition,[2]; at 33.0 µM,-5% (inactive)
same,growth inhibition,[2]; at 100.0 µM,0% (inactive)
same,growth inhibition,[3]; at 1.2 µM,-1% (inactive)
same,growth inhibition,[3]; at 3.7 µM,-1% (inactive)
same,growth inhibition,[3]; at 11.0 µM,-4% (inactive)
same,growth inhibition,[3]; at 33.0 µM,-5% (inactive)
same,growth inhibition,[3]; at 100.0 µM,2% (inactive)
same,growth inhibition,[4]; at 1.2 µM,-1% (inactive)
same,growth inhibition,[4]; at 3.7 µM,26% (inactive)
same,growth inhibition,[4]; [16],-1% (inactive)
same,growth inhibition,[4]; at 11.0 µM,1% (inactive)
same,growth inhibition,[4]; at 33.0 µM,0% (inactive)
same,growth inhibition,[4]; [17],4% (inactive)
same,growth inhibition,[4]; at 50.0 µM,10.9% (inactive) and 4.35% (inactive)
same,growth inhibition,[4]; at 100.0 µM,17% (inactive)
same,growth inhibition,[5]; at 1.2 µM,0% (inactive)
same,growth inhibition,[5]; at 3.7 µM,0% (inactive)
same,growth inhibition,[5]; [16],-1% (inactive)
same,growth inhibition,[5]; at 11.0 µM,0% (inactive)
same,growth inhibition,[5]; at 33.0 µM,-1% (inactive)
same,growth inhibition,[5]; [17],3% (inactive)
same,growth inhibition,[5]; at 50.0 µM,1.4% (inactive) and 9.7% (inactive)
same,growth inhibition,[5]; at 100.0 µM,9% (inactive)
same,growth inhibition,[6]; at 1.2 µM,-5% (inactive)
same,growth inhibition,[6]; at 3.7 µM,-7% (inactive)
same,growth inhibition,[6]; at 11.0 µM,-10% (inactive)
same,growth inhibition,[6]; at 33.0 µM,-11% (inactive)
same,growth inhibition,[6]; at 100.0 µM,-4% (inactive)
same,growth inhibition,[7]; [16],-3% (inactive)
same,growth inhibition,[7]; [17],3% (inactive)
same,growth inhibition,[7]; at 50.0 µM,7% (inactive) and -6.6% (inactive)
same,growth inhibition,[8]; at 1.2 µM,-4% (inactive)
same,growth inhibition,[8]; at 3.7 µM,-10% (inactive)
same,growth inhibition,[8]; at 11.0 µM,-4% (inactive)
same,growth inhibition,[8]; at 33.0 µM,-6% (inactive)
same,growth inhibition,[8]; at 100.0 µM,5% (inactive)
same,growth inhibition,[9]; [16],-5% (inactive)
same,growth inhibition,[9]; [17],-5% (inactive)
same,growth inhibition,[9]; at 50.0 µM,-0.2% (inactive) and 0.6% (inactive)
same,growth inhibition,[10]; at 1.2 µM,6% (inactive)
same,growth inhibition,[10]; at 3.7 µM,20% (inactive)
same,growth inhibition,[10]; [16],34% (inactive)
same,growth inhibition,[10]; at 11.0 µM,45% (inactive)
same,growth inhibition,[10]; at 33.0 µM,73% (active)
same,growth inhibition,[10]; [17],93% (active)
same,growth inhibition,[10]; at 50.0 µM,30.1% (inactive) and 95.9% (active)
same,growth inhibition,[10]; at 100.0 µM,85% (active)
same,growth inhibition,[11]; at 1.2 µM,-2% (inactive)
same,growth inhibition,[11]; at 3.7 µM,5% (inactive)
same,growth inhibition,[11]; at 11.0 µM,-4% (inactive)
same,growth inhibition,[11]; at 33.0 µM,-3% (inactive)
same,growth inhibition,[11]; at 100.0 µM,8% (inactive)
same,growth inhibition,[12]; at 1.2 µM,-1% (inactive)
same,growth inhibition,[12]; at 3.7 µM,0% (inactive)
same,growth inhibition,[12]; at 11.0 µM,1% (inactive)
same,growth inhibition,[12]; at 33.0 µM,0% (inactive)
same,growth inhibition,[12]; at 100.0 µM,11% (inactive)
same,growth inhibition,[13]; at 1.2 µM,-5% (inactive)
same,growth inhibition,[13]; at 3.7 µM,-5% (inactive)
same,growth inhibition,[13]; at 11.0 µM,-5% (inactive)
same,growth inhibition,[13]; at 33.0 µM,6% (inactive)
same,growth inhibition,[13]; at 100.0 µM,40% (inactive)
same,growth inhibition,[14]; [16],-3% (inactive)
same,growth inhibition,[14]; [17],5% (inactive)
same,growth inhibition,[14]; at 50.0 µM,10.6% (inactive) and 6.5% (inactive)
same,growth inhibition,[15]; at 1.2 µM,-1% (inactive)
same,growth inhibition,[15]; at 3.7 µM,-3% (inactive)
same,growth inhibition,[15]; at 11.0 µM,-2% (inactive)
same,growth inhibition,[15]; at 33.0 µM,10% (inactive)
same,growth inhibition,[15]; at 100.0 µM,60% (inactive)
